Values joined by “and” are separate entries in the source; they are usually repeats but may differ in a detail not shown here. Equal entries are not always repeated. Inconclusive results are not listed. A structure can be active in one record and inactive in another. Active and inactive are the calls of the source. Unless noted, calls come from the whole dose curve.

Test [1] concerns the target Glucocorticoid receptor (Homo sapiens) (UniProt P04150). In words: GR-GFP Redistribution (AID 450;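 active = compounds whose dose series gives a full or clear partial fitted curve of increased nuclear translocation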; note: potency is the fitted concentration of half-maximal effect). The following applies: U2OS GR-GFP nuclear translocation, laser cytometry, 2 h.
Test [2] shares this target. In words: GR-EFC Redistribution (AID 451). Note: potency is the fitted concentration of half-maximal effect. The following applies: CHO-K1 GR-EFC translocation, beta-gal luminescence, 2 h. A digest of the protocol:
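CHO-K1 cells stably expressing nuclear-localized β-gal enzyme acceptor and GR fused C-terminally to the enzyme donor fragment; ligand-driven nuclear translocation restores β-gal by complementation. Compounds titrated up to 46 uM final, 2 h at 37 °C; luminescence read.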

Test [3] is described as follows: Cell Viability - Jurkat (AID 426;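 active = dose-dependent loss of cell ATP signal giving a full or clear fitted curve, ranked by lower potency value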; note: potency is the fitted concentration of half-maximal effect). The conditions noted are these: qHTS. Summed up:
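Luminescent ATP read-out (CellTiter-Glo, 20 min at room temperature) after 40 hr compound exposure at 37 °C of Jurkat E6-1 cells, 5000/well. Decreased ATP taken as cytotoxicity; AC50 from standard Hill equation.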
Background: In qHTS, concentration-response curves come from the screen itself.

Test [4] can be described thus: Cell Viability - MRC5 (AID 434).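 Note: potency is the fitted concentration of half-maximal effect; potency reflects cytotoxicity seen as loss of intracellular ATP.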 The following applies: MRC5 lung fibroblast viability, qHTS. Summed up: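 Decrease in intracellular ATP, quantified by luciferase light output, reflects compound toxicity toward MRC5 cells exposed for 40 hr in complete culture medium. Concentration-response curves, scaled between DMSO and 100 uM tamoxifen, gave AC50 values.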
A short description of test [5]: Cell Viability - SK-N-SH (AID 435). Note: potency is the fitted concentration of half-maximal effect. The following applies: SK-N-SH neuroblastoma cell viability qHTS. Summed up: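 SK-N-SH neuroblastoma cells (1500/well) treated 40 h at 37 °C in complete medium; viability read as cellular ATP by CellTiter-Glo luminescence. Normalized to DMSO and 100 uM tamoxifen; AC50 from Hill fits of qHTS concentration-response.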
Test [6] can be described thus: Cell Viability - N2a (AID 540; active = well fitted curve in the direction sought with a large enough effect; an effect the other way counts as inactive or inconclusive; note: nearly all actives have a fitted effect of over 45% in size; note: potency is the fitted concentration of half-maximal effect;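 for activity change, negative = cytotoxicity: plate controls were DMSO alone for no effect and tamoxifen control for full effect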). The following applies: N2a mouse neuroblastoma cell viability; activity change, negative = cytotoxicity: at 92.2 µM (top of the series). Summed up: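 N2a mouse neuroblastoma, 1500 cells/well, 5 hr settle; compound 40 hr, 37 °C; CellTiter-Glo 20 min RT; luminescence; Hill-fit AC50.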
A short description of test [7]: Cell Viability - Mesenchymal (AID 546; active = well fitted curve in the direction sought with a large enough effect; an effect the other way counts as inactive or inconclusive;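 note: cells exposed to compound for 40 hours before reading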; note: potency is the fitted concentration of half-maximal effect;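 for activity change, negative = cytotoxicity: 0% = DMSO only and -100% = 100 µM tamoxifen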). The conditions noted are these: mesenchymal cells viability, qHTS; activity change, negative = cytotoxicity: at 91.7 µM (top of the series). A digest of the protocol: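 In this qHTS cytotoxicity format, glomerulus-derived human mesenchymal kidney cells received compound for 40 hr, then luciferase-based ATP quantitation. Concentration-response data were fitted with the Hill equation.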

The nature of test [8]: AP1 Signaling Pathway (AID 357; active = well fitted curve in either direction with a large enough effect, not every such curve was filed as active;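 note: ME-180 reporter cells stimulated with EGF at its EC50 level; % is set by controls: 0 for no effect and ±100 for the full control effect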). Summed up:
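First, ME-180 AP-1-bla cells were cultured overnight at 37 °C in low-serum Opti-MEM. Next, titrated compounds with EC50 EGF were incubated 5 hours. Finally, CCF4 was added for 2.5 hours and the 460/530 nm ratio recorded.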

In test [9] the target is Cytochrome P450 1A2 (Homo sapiens) (UniProt P05177). In words: p450-cyp1a2 (AID 410).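 For activity change, negative = inhibition: -100% = full effect of reference inhibitor.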 Note: potency is the fitted concentration of half-maximal effect. A digest of the protocol:
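20nM CYP1A2, 100uM Luciferin-ME (=Km), 100mM KPO4; cpd 10 min RT; +NADPH regen, 60 min RT; stop/detect 20 min; luminescence. Normalized to furafylline 57 uM = full inhibition.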

Test [10] in a line: Stat Signaling Pathway (AID 446; active = well fitted curve in either direction with a large enough effect, not every such curve was filed as active;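 note: ME-180 cervical cancer cells given 40 pM IL-6 alongside compound; SIE-controlled beta-lactamase reporter measured as 460/530 nm FRET emission ratio; % is set by controls: 0 for no effect and ±100 for the full control effect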). A digest of the protocol: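 Emission at 460 and 530 nm (excitation 405 nm) reports SIE-controlled beta-lactamase in ME-180 cells. Cells received compound with 40 pM IL-6 for 5 hrs at 37 C; data scaled between 300 pM IL-6 and 125 nM JAK-inhibitor controls.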
A short description of test [11]: NFAT Signaling Pathway (AID 444; active = well fitted curve in either direction with a large enough effect, not every such curve was filed as active;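 note: carbachol stimulus at about its EC50 of 1 µM final; % is set by controls: 0 for no effect and ±100 for the full control effect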). The following applies: Jurkat NFAT-bla M1, carbachol, beta-lactamase ratio, 5 h. Summed up: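 Jurkat cells carrying an NFAT-driven β-lactamase reporter and co-transfected muscarinic M1 receptor were treated with compound plus carbachol (1 uM final, an EC50 level) for 5 h at 37 °C. CCF4 loading followed for 1 h at RT; 460/530 nm ratio gave %activity.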

Test [12] has as its target 3',5'-cyclic-AMP phosphodiesterase 4B (Homo sapiens) (UniProt Q07343). In words: qHTS Assay for Inhibitors of PDE-IV (AID 607; active = well fitted activation curve with a large enough effect in the main read-out, with a control signal flat, not every such curve was filed as active; note: % of control where 0% means no effect). A digest of the protocol: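 The readout is membrane depolarisation from a cAMP-sensing CNG channel, detected with a potential dye at ex 535/em 590. Cells were HEK293-derived (endogenous PDE-IV) at 1000 cells/well, titrated up to 22.9 uM final.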

Test [13] is described as follows: Cell Viability - BJ (AID 421).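 Note: potency is the fitted concentration of half-maximal effect; cells exposed to compound for 40 hours at 37 °C before readout.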 The conditions noted are these: BJ fibroblast viability, qHTS. A digest of the protocol: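 Cytotoxicity in human BJ foreskin fibroblasts is scored as loss of cellular ATP after a 40-hour exposure, measured by luciferase luminescence. Controls are DMSO and 100 uM tamoxifen.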
Test [14] can be described thus: Cell Viability - HepG2 (AID 433).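 Note: potency is the fitted concentration of half-maximal effect; potency for ATP loss meaning cytotoxicity.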 The conditions noted are these: qHTS. Summed up:
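HepG2 cells, 1500 per well, treated 40 hr at 37 °C in complete medium; viability from intracellular ATP by CellTiter-Glo luminescence. Normalized to DMSO and 100 uM tamoxifen; AC50 from Hill fit of qHTS concentration-response.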

Test [15] can be described thus: Cell Viability - NIH 3T3 (AID 541; active = well fitted curve in the direction sought with a large enough effect; an effect the other way counts as inactive or inconclusive; note: nearly all actives have a fitted effect of over 25% in size; note: potency is the fitted concentration of half-maximal effect;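 for activity change, negative = cytotoxicity: plate controls were DMSO alone for no effect and tamoxifen positive control for full effect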). The conditions noted are these: NIH 3T3 cell viability, qHTS; activity change, negative = cytotoxicity: at 92.2 µM (top of the series). Summed up: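 qHTS format; 40 hr compound exposure, 37 °C; CellTiter-Glo luminescence (cellular ATP) read-out after 20 min at RT. Decrease in ATP = cytotoxicity; AC50 from standard Hill fit.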
Test [16] is described as follows: Cell Viability - H-4-II-E (AID 543; active = well fitted curve in the direction sought with a large enough effect; an effect the other way counts as inactive or inconclusive; note: nearly all actives have a fitted effect of over 35% in size; note: potency is the fitted concentration of half-maximal effect). Summed up: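 qHTS, rat hepatoma H-4-II-E, 1500 cells/well; 40 hr compound exposure, 37 °C; CellTiter-Glo ATP luminescence after 20 min RT; AC50 by standard Hill fit.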
Test [17] is described as follows: Cell Viability - SH-SY5Y (AID 544; active = well fitted curve in the direction sought with a large enough effect; an effect the other way counts as inactive or inconclusive; note: nearly all actives have a fitted effect of over 55% in size; note: potency is the fitted concentration of half-maximal effect). Summed up:
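SH-SY5Y, 1500 cells/well, 5 hr pre-incubation 37 °C; cpd 40 hr 37 °C; CellTiter-Glo 20 min RT; luminescence (ATP) read. qHTS concentration-response, Hill fit → AC50. Tamoxifen, doxorubicin as positive controls.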

A short description of test [18]: Cell Viability - Hek293 (AID 427;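 active = compounds whose dose-response curve shows a full or clear partial loss of cell viability, called from curve shape rather than a numeric limit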;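 note: potency is the fitted concentration of half-maximal effect; cells exposed to compound for 40 hours at 37 °C before reading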). The conditions noted are these: qHTS. A digest of the protocol: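 qHTS, human embryonic kidney (adenovirus-transformed) cells; 40 hr cpd, 37 °C; CellTiter-Glo ATP luminescence. Norm: DMSO = 0, 100 uM tamoxifen = 100% inhibition. Hill-fit AC50.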
A short description of test [19]: Cell Viability - HUV-EC-C (AID 542; active = well fitted curve in the direction sought with a large enough effect; an effect the other way counts as inactive or inconclusive; note: nearly all actives have a fitted effect of over 35% in size; note: potency is the fitted concentration of half-maximal effect; for activity change, negative = cytotoxicity: % is set by controls: 0 for no effect and ±100 for the full control effect). A digest of the protocol:
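Luminescent ATP read-out (CellTiter-Glo, 20 min room temperature) after 40 hr compound treatment of HUV-EC-C cells at 37 °C. Concentration-response data fitted with the standard Hill equation to give AC50; tamoxifen and doxorubicin served as positive controls.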

Test [20] can be described thus: Cell Viability - Renal Proximal Tubule (AID 545; active = well fitted curve in the direction sought with a large enough effect; an effect the other way counts as inactive or inconclusive; note: nearly all actives have a fitted effect of over 40% in size; note: potency is the fitted concentration of half-maximal effect;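 for activity change, negative = cytotoxicity: 0% = DMSO only and -100% = 100 µM tamoxifen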). Summed up:
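Rat renal proximal tubule primary cells, 1000/well, exposed to compounds for 40 hr at 37 °C in complete medium; cellular ATP read by CellTiter-Glo luminescence. AC50 from concentration-response fitted with standard Hill equation.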

Sequence of Glucocorticoid receptor (Homo sapiens) (P04150 whole entry, looked up): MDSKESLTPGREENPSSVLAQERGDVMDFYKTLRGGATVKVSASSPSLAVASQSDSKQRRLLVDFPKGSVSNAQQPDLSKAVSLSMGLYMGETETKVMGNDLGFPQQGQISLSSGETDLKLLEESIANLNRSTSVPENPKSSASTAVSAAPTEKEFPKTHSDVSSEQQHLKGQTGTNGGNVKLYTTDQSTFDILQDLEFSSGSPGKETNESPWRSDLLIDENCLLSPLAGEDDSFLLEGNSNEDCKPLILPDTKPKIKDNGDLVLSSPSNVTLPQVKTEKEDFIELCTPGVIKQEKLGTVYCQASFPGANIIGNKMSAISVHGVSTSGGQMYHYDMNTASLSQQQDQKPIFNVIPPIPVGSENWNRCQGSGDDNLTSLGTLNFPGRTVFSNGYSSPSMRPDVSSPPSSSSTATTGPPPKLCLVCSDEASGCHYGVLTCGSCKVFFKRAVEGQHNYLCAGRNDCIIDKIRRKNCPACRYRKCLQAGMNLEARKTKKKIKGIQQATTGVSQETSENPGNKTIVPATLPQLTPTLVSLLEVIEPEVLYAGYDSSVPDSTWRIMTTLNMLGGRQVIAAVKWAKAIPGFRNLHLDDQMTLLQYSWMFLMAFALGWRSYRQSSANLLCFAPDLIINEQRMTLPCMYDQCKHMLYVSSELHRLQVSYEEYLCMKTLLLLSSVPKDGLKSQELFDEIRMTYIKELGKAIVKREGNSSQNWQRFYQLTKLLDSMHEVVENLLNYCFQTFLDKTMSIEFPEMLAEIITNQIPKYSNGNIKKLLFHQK
Sequence of 3',5'-cyclic-AMP phosphodiesterase 4B (Homo sapiens) (Q07343 whole entry, looked up): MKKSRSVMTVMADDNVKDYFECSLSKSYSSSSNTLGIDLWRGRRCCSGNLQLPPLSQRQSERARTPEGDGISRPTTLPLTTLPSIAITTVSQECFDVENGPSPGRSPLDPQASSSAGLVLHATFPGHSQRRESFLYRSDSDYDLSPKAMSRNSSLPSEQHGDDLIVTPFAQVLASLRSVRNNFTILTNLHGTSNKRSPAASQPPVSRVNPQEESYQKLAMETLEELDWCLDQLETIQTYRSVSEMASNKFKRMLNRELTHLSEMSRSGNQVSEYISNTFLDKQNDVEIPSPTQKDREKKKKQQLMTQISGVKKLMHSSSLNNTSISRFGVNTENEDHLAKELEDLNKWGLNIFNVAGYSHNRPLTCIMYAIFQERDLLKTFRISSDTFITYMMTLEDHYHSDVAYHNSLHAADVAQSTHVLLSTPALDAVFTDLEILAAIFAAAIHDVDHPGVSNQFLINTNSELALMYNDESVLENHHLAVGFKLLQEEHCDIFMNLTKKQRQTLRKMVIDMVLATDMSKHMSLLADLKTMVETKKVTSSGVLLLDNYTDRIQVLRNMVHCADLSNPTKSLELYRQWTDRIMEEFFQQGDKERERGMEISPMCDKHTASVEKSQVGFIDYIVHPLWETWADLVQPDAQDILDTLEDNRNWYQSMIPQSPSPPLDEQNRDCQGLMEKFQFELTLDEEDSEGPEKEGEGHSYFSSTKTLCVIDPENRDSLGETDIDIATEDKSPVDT
Sequence of Cytochrome P450 1A2 (Homo sapiens) (P05177 whole entry, looked up): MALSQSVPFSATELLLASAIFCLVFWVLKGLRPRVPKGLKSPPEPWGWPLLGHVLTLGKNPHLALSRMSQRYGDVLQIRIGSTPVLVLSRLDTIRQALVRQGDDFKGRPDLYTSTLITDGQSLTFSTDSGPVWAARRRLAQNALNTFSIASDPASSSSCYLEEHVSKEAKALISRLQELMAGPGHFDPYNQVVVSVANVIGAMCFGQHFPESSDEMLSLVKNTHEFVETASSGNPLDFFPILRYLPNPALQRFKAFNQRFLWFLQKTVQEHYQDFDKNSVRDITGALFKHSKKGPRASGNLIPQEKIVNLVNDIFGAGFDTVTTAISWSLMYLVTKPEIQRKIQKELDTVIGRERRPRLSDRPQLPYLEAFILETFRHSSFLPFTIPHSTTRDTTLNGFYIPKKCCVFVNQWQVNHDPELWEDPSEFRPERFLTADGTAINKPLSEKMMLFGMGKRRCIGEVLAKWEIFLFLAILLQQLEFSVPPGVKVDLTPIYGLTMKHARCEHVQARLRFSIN

In the case of `O=C1NCN(c2ccccc2)C12CCN(CCCOc1ccc(F)cc1)CC2`, the Potency in test [1] and in test [2] was > 46 µM (inactive) throughout.
With `CC[n+]1c(-c2ccccc2)c2cc(N)ccc2c2ccc(N)cc21`, the Potency in [3] is 26.8 µM (active); in test [4], > 92 µM (inactive); in [5], > 92 µM (inactive); in [7] it was 31.6 µM (active). For the same molecule, the activity change, negative = cytotoxicity in test [6] is -81.5% (active).
In the case of `CCC(=O)O[C@H]1CC[C@H]2[C@@H]3CCC4=CC(=O)CC[C@]4(C)[C@H]3CC[C@]12C`, the molecule was classed as inactive in [8] and in test [10]. In addition, the Potency entry in [9] is “inactive”. The Potency in [1] and in test [2] was > 20.6 µM (inactive) each time.
On to `NC(=O)CN1CCCC1=O`, for which the call in test [8], in [10] and in test [12] was inactive. Besides, in test [9], the Potency entry is “inactive”. The figures for the activity change, negative = inhibition in test [11] (at 17.2 µM (top of the series)) and in test [11] (at 38 µM (top of the series)) were -0.917% (inactive) and 1.7% (inactive), respectively. Further, the Potency is > 46 µM (inactive) and > 20.6 µM (inactive) in test [1]; > 46 µM (inactive) and > 20.6 µM (inactive) in test [2].
For `Clc1ccc(CSC(Cn2ccnc2)c2ccc(Cl)cc2Cl)cc1` (configuration not stated), the molecule was classed as inactive in [8].
Consider `O=C(CCl)c1ccc(Cl)cc1Cl`, for which the Potency in [13] is 47.1 µM (active); in test [3] it was 0.345 µM (active); in [14] it was 47.9 µM (active); in test [5], 9.56 µM (active); in [6], 31.6 µM (active); in test [16], 10 µM (active). Further, the results for the Potency in [17] and in test [7] were 1.26 µM (active) and 31.6 µM (active), respectively. For the same molecule, the activity change, negative = cytotoxicity in test [15] is -145% (active).
`CCCCCCCCCCCC[N+](C)(C)CCOc1ccccc1`: the Potency in test [13] is 13.7 µM (active); in [3], 25.2 µM (active); in test [18], 29.6 µM (active); in [14] it was 58.8 µM (active); in test [4], 14.5 µM (active); in [5] it was 24.5 µM (active). Besides, the Potency was 7.94 µM (active) in test [6]; 31.6 µM (active) in test [19]; 39.8 µM (active) in test [16]; 12.6 µM (active) in test [20]; 25.1 µM (active) in test [7]. The activity change, negative = cytotoxicity in test [15] was -137% (active). In test [17], the Potency result is “inactive”.
Take `COP(=O)(OC)OC=C(Cl)Cl`: the Potency was > 92 µM (inactive) in test [13]; > 92 µM (inactive) in [3]; > 92 µM (inactive) in test [18]; > 92 µM (inactive) in test [14]; 30.9 µM (active) and > 92 µM (inactive) in [4]; > 92 µM (inactive) in [5]. The Potency is 12.6 µM (active) in test [15] and 15.8 µM (active) in test [17]. Besides, the Potency entry in test [6], in test [19], in test [16], in test [20] and in [7] was “inactive” each time.
As to `O=C(O)c1nn(Cc2ccc(Cl)cc2Cl)c2ccccc12`, the molecule was called inactive in [8] and in [12]. The Potency entry in [9] is “inactive”. In addition, the activity change, negative = inhibition in [11] (at 38 µM (top of the series)) is -9.69% (inactive). For the same molecule, the Potency in test [1] and in [2] was > 46 µM (inactive) each time.
As for `c1ccc2nc(N3CCNCC3)ccc2c1`, the outcome in test [8], in [10] and in test [12] was inactive. In addition, the Potency in test [9] was 1.58 µM (active) and 1.26 µM (active) and 251 nM (active); in [1] it was > 46 µM (inactive) and > 20.6 µM (inactive); in [2], > 46 µM (inactive) and > 20.6 µM (inactive). Besides, the activity change, negative = inhibition in test [11] (at 17.2 µM (top of the series)) is -7.47% (inactive); in test [11] (at 38 µM (top of the series)) it was -5.87% (inactive).
For the molecule `COc1ccc(CN2CCNCC2)c(OC)c1OC`, the molecule was called inactive in [8], in test [10] and in test [12]. Further, the activity change, negative = inhibition in test [11] (at 17.2 µM (top of the series)) is -8.2% (inactive). Besides, the Potency in test [1] and in test [2] was > 20.6 µM (inactive) throughout.
With `Oc1ccc2[nH]cc(CCCCN3CC=C(c4ccccc4)CC3)c2c1`, the Potency in test [9] was 31.6 µM (active); in test [1] it was > 46 µM (inactive); in test [2], > 46 µM (inactive). Besides, the molecule was called inactive in test [12].
For the molecule `O=C(CCCN1CCC(n2c(=O)[nH]c3ccccc32)CC1)c1ccc(F)cc1`, the molecule was called inactive in [8], in test [10] and in test [12]. Further, the Potency entry in test [9] is “inactive”. Besides, the Potency in [1] and in test [2] was > 20.6 µM (inactive) in each case.
Regarding `OC(c1ccccc1)(c1ccccc1)C1CCNCC1`, the molecule was called inactive in [8], in test [10] and in test [12]. Also, in [9], the Potency entry is “inactive”. Besides, the Potency in [1] and in test [2] was > 20.6 µM (inactive) each time.

(Values after PubChem BioAssay (NCATS).)
